Source: PubChem
Abeta rescue: qHTS for compounds that reverse cellular toxicity of Amyloid beta (A-beta) peptide in yeast: Primary Screen | yeast expressing A-beta42, growth rescue, OD600, 48 h; response scale: 0% DMSO, 100% iron-clioquinol control | Potency, µM (top dose mostly 46.1 µM), hits mostly activators | 0.063% of 410,000 active | AID 1347071, 2019; also: nearly all actives have a fitted effect of over 55% in size
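Growth rescue measured by 600 nm absorbance after 48 h yeast culture at 30 C with compound. Values normalized between DMSO and an equimolar ferric chloride plus clioquinol control.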
FUS yeast rescue: qHTS for Suppressors of FUS Proteinopathy: Primary screen using FUS-linked yeast assay; S. cerevisiae FUS-expressing, growth rescue, OD600, 24 h; Potency, µM (series often up to 76.6 µM), actives largely listed as activators; 0.24% of 390,000 active; AID 1347120, 2019; also: nearly all actives have a fitted effect of over 55% in size
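Cultures pregrown in 2.5% raffinose medium are shifted to minimal medium containing 2% galactose to express toxic FUS. Compounds are tested at several concentrations. After 24hr at 30C, growth is quantified at 600 nm absorbance.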
TDP43 rescue: qHTS of TDP-43 Inhibitors; TDP-43 expressing yeast growth rescue, BacTiter-Glo, 24 h; Potency, µM (titrated, usually from 46.1 µM), usual class: activators; 1.8% of 410,000 active; also: nearly all actives have a fitted effect of over 50% in size
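Luminescence from BacTiter-Glo reports growth of TDP-43-expressing yeast after 24 hr at 30 deg C with compound. Cells were raffinose-pregrown to mid-log, then seeded in galactose medium at OD600=0.02.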
aSyn rescue: qHTS of alpha-syn Inhibitors; Yeast expressing alpha-synuclein, growth rescue, BacTiter-Glo, 24 h; Potency, µM (top dose mostly 46.1 µM), hits mostly activators; 0.14% of 370,000 active; AID 652106, 2013; also: nearly all actives have a fitted effect of over 65% in size
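Screening used galactose-induced yeast with toxic alpha-synuclein levels, exposed to compound for 24 hr at 30 deg C. Cell growth, read with BacTiter-Glo luminescence, gave the measured signal.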
Hits are given with their value; 0 = inactive; ? = inconclusive; - = no result given; [ ] = remark or other dose. This is a sample that favours compounds with a hit; in the whole collection about 2.1% have one here. Calls follow the shape of the dose curve; as a rule, active = well fitted curve in the direction sought with a large enough effect; inconclusive = small, poorly fitted or top-dose-only effect, or another doubt; inactive = no such curve, though single readings can be large; an effect the other way counts as inactive or inconclusive.

SMILES	Abeta rescue	FUS yeast rescue	TDP43 rescue	aSyn rescue
Cc1cc(C(=O)NCCc2ccc(S(N)(=O)=O)cc2)no1	0	0	0	0
Cc1nn(-c2ccccc2)c2sc(C(=O)O)cc12	0	0	?	0
O=S1(=O)C=CCN1Cc1cn(Cc2cccc(Cl)c2)nn1	-	0	-	-
CCOC(=O)c1sc2nccc(N(C)C)c2c1N=CNOCc1c(F)cccc1Cl	0	0	17.8µM	0
O=C(COC(=O)c1ccc(F)cc1F)Nc1ccc(S(=O)(=O)N2CCOCC2)cc1	0	0	0	0
O=C(O)CCC(=O)c1ccc(C2CCCCCC2)cc1	0	0	18µM	0
Cn1c(=O)c2cc(NC(=O)CCc3cccnc3)ccc2n1Cc1cccc(C(F)(F)F)c1	0	0	0	0
O=C(Nc1cccc(-c2nc3cccnc3s2)c1)c1cccc(Br)c1	0	0	6.31µM	-
O=C(Nc1ccc(-c2nc3cccnc3s2)cc1)c1ccco1	0	0	0	0
O=C(Nc1ccc(Cl)c([N+](=O)[O-])c1)c1ccncc1	0	-	0	0
O=C(Nc1cccc(F)c1)c1ccc2c(c1)N(Cc1ccccc1)C(=O)c1ccccc1S2(=O)=O	0	0	0	-
CC(C)OC(=O)c1cc(Cl)c(=O)n(Cc2ccc(Cl)cc2Cl)c1	0	0	25µM	0
COc1cccc(-c2nc(NC(C)C)c3ccccc3n2)c1O	0	0	20µM	0
CCC(c1nnnn1-c1ccc2c(c1)OCCO2)N1CCN(c2ncccc2C(F)(F)F)CC1 (stereo not drawn)	0	?	13µM	?
CSc1ccc(C(=O)Nc2cc(S(=O)(=O)N3CCOCC3)ccc2N2CCOCC2)cc1[N+](=O)[O-]	0	0	0	0
Cc1cc(N2CCOCC2)n2ncc(-c3ccc(Cl)cc3)c2n1	0	0	0	0
COc1cc(/C=C(\C#N)C(=O)NC2CCCCC2C)ccc1OS(=O)(=O)c1ccc(C)cc1 (stereo not drawn)	0	0	0	0
Cc1ccc(C)c(CN2C(=O)c3ccccc3S(=O)(=O)c3ccc(C(=O)N4CCOCC4)cc32)c1	0	28.2µM	0	-
COc1ccccc1NC(=O)C1CCCN(c2cnccn2)C1 (stereo not drawn)	-	0	0	0
CCCCn1c(N)c(N(CC(C)C)C(=O)Cc2ccc(S(=O)(=O)N3CCOCC3)s2)c(=O)[nH]c1=O	0	-	?	0
COc1ccc(OC)c(Nc2nc(-c3sc(C)nc3C)cs2)c1	0	0	22µM	0
O=S(=O)(c1ccc(Oc2ccc(Br)cc2)cc1)N1CCOCC1	0	0	25µM	0
Cc1ccsc1/C=C/C1=Cc2c(sc(NC(=O)CSc3n[nH]c(N)n3)c2C#N)C(C)(C)C1	0	25.1µM	0	0
O=c1[nH]c2cc3c(cc2cc1C(c1nnnn1Cc1ccccc1)N1CCN2CCCC2C1)OCCO3 (stereo not drawn)	0	17.8µM	0	0
COc1cccc(CN(C(=O)c2ccc(C(C)(C)C)cc2)C2CCS(=O)(=O)C2)c1 (stereo not drawn)	0	0	?	-
SMILES	Abeta rescue	FUS yeast rescue	TDP43 rescue	aSyn rescue
COc1ccc(Nc2oc(COc3ccc(Cl)cc3)nc2C#N)cc1	0	0	28.2µM	0
COc1ccc(CCNC(=O)CS(=O)(=O)Cc2nc(-c3cccc(Cl)c3)oc2C)cc1OC	0	0	0	-
Cc1c2ccncc2cc2c1[nH]c1ccccc12	0	0	0	10µM
O=c1c2ccccc2nnn1CCc1ccccc1	0	0	?	0
COc1ccc(C(=O)CCC(=O)O)cc1	0	0	0	0
COc1cccc(C2=CC(c3ccccc3F)n3ncc(C(=O)Nc4ccc(F)cc4)c3N2)c1 (stereo not drawn)	0	0	22µM	-
O=C(CSc1ccccc1)N1CCC(Oc2cccnc2)CC1	-	0	-	-
COc1ccc(C/C(N)=N/OC(=O)c2cccs2)cc1	0	0	16µM	0
CCOC(=O)c1c(N)n(CCOC(=O)c2cccs2)c2nc3ccccc3nc12	0	0	0	0
N#CC(c1ccccc1)C(CC(=NO)c1ccccc1)c1ccccc1 (stereo not drawn)	0	0	18µM	?
O=S(=O)(NCCc1csc(-c2ccc(F)cc2)n1)c1ccc(Cl)cc1	6.31µM	0	11.2µM	-
Cc1ccc2nc(N(Cc3cccnc3)C(=O)C3CCCCC3)sc2c1	0	0	5.6µM	-
COc1cccc(CNC(=O)COC(=O)C2CCN(c3ccc(C(F)(F)F)cn3)CC2)c1	0	-	13µM	0
